Experimental data from publication PMC4552634, “A New Set of Chemical Starting Points with Plasmodium falciparum Transmission-Blocking Potential for Antimalarial Drug Discovery” (PLoS ONE, 2015).
Screen size: about 13,000 compounds; about 3,200 (25%) showed an effect of 50% or more. Some of the results follow.

What follows are compounds tested on P. falciparum stage V gametocytes. Settings: 48 h, 5 µM; inhibitor.
Set-up: BacTiter-Glo ATP luminescence viability of purified stage V gametocytes in 384-well plates, per cent inhibition versus DMSO

Compound | % Inhibition [%]
CCN(CC)C(=NC(=N)Nc1ccc(Cl)cc1)NCCCCCCCCNC(=NC(=N)Nc1ccc(Cl)cc1)N(CC)CC [TCMDC-131812] | 116.8
Cc1cc(N[C@@H](CC(C)C)C(=O)NCCCOC(C)C)nc(NCCc2ccc(F)cc2)n1 [TCMDC-134868] | 54.17
O=C(NCCCNc1ccc2ccccc2n1)c1cc2c(Cl)cc(Cl)cc2[nH]1 [TCMDC-140378] | 3.853
CC(C)CNCc1ccc(-c2ccc(CN(CCCN3CCN(C)CC3)C(=O)CCC3CCCC3)cc2)cc1 [TCMDC-140559] | 105.9
O=C(C=Cc1ccc(Cl)c(Cl)c1)NCCCCCN1CCC(c2[nH]nc3ccccc23)CC1 [TCMDC-139402] | -6.391
CN(C)CC(=O)Nc1ccc(Nc2nccc(NCC(O)c3ccccc3)n2)cc1 (centres unmarked) [TCMDC-136466] | -80.24
COc1ccccc1CCNc1nc(C)cc(N[C@@H](Cc2ccccc2)C(=O)NCc2cccs2)n1 [TCMDC-134802] | 51.92
O=C(NC(Cc1ccccc1)C(=O)O)c1cc(=O)c2ccccc2o1 (centres unmarked) [TCMDC-131318] | 3.006
N#Cc1ccc2c(c1)CCN(CCC1CCC(NC(=O)/C=C/c3nc4ccccc4s3)CC1)CC2 (centres unmarked) [TCMDC-139686] | -32.82
CN(c1ncc(-c2cccc(CNCc3ccccc3O)c2)cn1)C1CCCCC1 [TCMDC-133137] | -20.17
Cc1cc(-c2cccc(CNCc3ccc(F)cc3)c2)ccc1S(=O)(=O)NCCN1CCCC1 [TCMDC-132278] | 105
CC(C)C[C@@H](/C=N/N1CCOC1=O)NC(=O)[C@H](CC(C)C)NC(=O)c1ccc(F)cc1 [TCMDC-136186] | -17.2
Cc1cc(N[C@@H](Cc2ccccc2)C(=O)NCCOc2ccccc2)nc(NCCc2ccccn2)n1 [TCMDC-134748] | 75.62
O=C1c2ccccc2C(=O)N1CCOc1c(Br)cc(Br)cc1CNCCCNc1cc(=O)c2ccccc2[nH]1 [TCMDC-140115] | -3.219
COc1ccccc1N1CCN(C(C(=O)NCc2ccc3c(c2)OCO3)c2ccc3c(c2)OCCCO3)CC1 (stereo not drawn) [TCMDC-135675] | -10.78
O=C(NCc1ccc(Cl)c(Cl)c1)c1ccc(-c2nc3ccc(Cl)cc3[nH]2)cc1 [TCMDC-140441] | 19.73
Cc1nc(N)nc(N)c1OCCCCOc1ccccc1 [TCMDC-131353] | -22.41
Cc1cccc2[nH]c(-c3cccc(-c4cccc(CNCc5ccccc5)c4)c3)nc12 [TCMDC-132713] | 10.68
COc1cccc(O)c1CN1CCC2(CCCN(Cc3ccc(F)cc3)C2)C1 (centres unmarked) [TCMDC-124635] | -20.8
Cc1cc(F)ccc1-c1nc(NCCCN2CCCC2=O)nc2c1ccc(=O)n2-c1c(F)cccc1F [TCMDC-141433] | -74.9
CN(Cc1cccc(F)c1)C1CCN(c2cc(NC(=O)c3cccc(F)c3)ccn2)CC1 [TCMDC-135015] | -7.193
FC(F)(F)c1cccc(NC(=S)NN=Cc2ccccn2)c1 [TCMDC-123509] | 31.63
COc1ccc2nccc([C@@H](O)CN3CCC(NC(=O)/C(=C/c4ccccc4)c4ccc(-c5ccccc5)cc4)CC3)c2c1 [TCMDC-141115] | 0.831
Cc1cc(Nc2ccc3c(c2)CCC3)n2ncnc2n1 [TCMDC-123574] | 8.317
Cc1nc(Cl)c2c(-c3ccccc3)csc2n1 [TCMDC-125437] | -3.595

Compound | % Inhibition [%]
CCCCCCN=C(N)c1ccc2nc(-c3ccc(O)cc3)[nH]c2c1 [TCMDC-137218] | 15.89
CCCCNc1c(C(=O)OCC)c(C)nc2c1[nH]c1ccccc12 [TCMDC-131541] | -37.58
CC(C)(CN)c1cc(-c2ccc(Cl)c(O)c2)c(-c2ccncc2)o1 [TCMDC-141334] | -68.46
CC(C)(C)c1ccc(CN2CCCCC(NC(=O)c3cc(-c4ccccc4Cl)cs3)C2)cc1 (centres unmarked) [TCMDC-134467] | -60.63
CC1c2cccc(O)c2CCN1CCc1ccc(Cl)c(Cl)c1 (centres unmarked) [TCMDC-138976] | -24.59
Nc1nc(N)c2c(ccc3nccc32)[nH]1 [TCMDC-124301] | -21.41
Cc1cc(C(F)(F)F)nn1-c1ccc(NC(=O)c2ccco2)cc1 [TCMDC-124896] | 9.865
Nc1nc(N)c2cc(N(Cc3ccccc3)Cc3ccccc3)ccc2n1 [TCMDC-137850] | -9.254
Cc1[nH]c2ccccc2c1C1CCN(CC2CCC(NC(=O)/C=C/c3ccc(Cl)c(Cl)c3)CC2)CC1 (stereo not drawn) [TCMDC-139482] | -16.12
COc1ccc(NC(=O)c2ccc(-c3nc(-c4cccc(C(F)(F)F)c4)cs3)cc2)cc1N1CCN(C)CC1 [TCMDC-138686] | 5.66
C=CCN1C(=O)CN(S(=O)(=O)c2ccc(-n3nc(C)cc3C)cc2)C1=S [TCMDC-131799] | -1.195
CC(=O)Nc1cccc(C(=O)Nc2cccc(-c3ccc(-c4nc5cccc(C)c5[nH]4)s3)c2)c1 [TCMDC-132144] | 10.52
N=c1n(Cc2ccccc2)c2ccccc2n1CC(O)c1ccc(Cl)c(Cl)c1 (centres unmarked) [TCMDC-124061] | 50.12
COc1ccc(NC(=O)[C@H](CC(C)C)Nc2cc(C)nc(NCCc3ccccc3OC)n2)cc1 [TCMDC-134805] | -9.787
Cc1cc(=O)c(-c2ccc(Oc3ccc(OC(F)(F)F)cc3)cc2)c(C)[nH]1 [TCMDC-137390] | 34.7
O=C(NCc1cccc(C(F)(F)F)c1)c1ccc(CNC(=O)c2ccc(O)c(-c3ccc(Cl)c(Cl)c3)c2)cc1 [TCMDC-140834] | 9.818
Cc1cccc(C)c1NC1=NC(=S)N(c2cccc(Cl)c2)C12CCC(C(C)(C)C)CC2 (stereo not drawn) [TCMDC-124101] | -11.15
Cc1cc(-c2ccc(O)c(CNC3CCCCC3)c2)cnc1N [TCMDC-138129] | -11.73
Cc1nc2nc(N)nc(N)c2c(C)c1Cc1ccc(C#N)cc1 [TCMDC-137653] | -12.58
Cc1[nH]c(C)c(-c2ccc(Oc3ccc(F)cc3)cc2)c(=O)c1Br [TCMDC-137402] | 76.64
C=CCC(CC=C)N1C(=O)C(c2ccccc2)(c2ccccc2)N=C1N [TCMDC-136807] | 5.028
COc1ccc(C2CC(=O)C3=C(C2)NC(C)=C(C(=O)OC(C)C)C3c2cccc(O)c2)cc1OC (stereo not drawn) [TCMDC-125636] | 49.05
CCn1c(Cc2ccccc2)nnc1SCC(=O)N1c2ccccc2Sc2ccccc21 [TCMDC-124373] | -22.31
CN(Cc1ccc(-c2ccc(C(F)(F)F)cc2)cc1)C(=O)Cn1c(CCc2cccc(F)c2F)cc(=O)c2ccc(OCC3CCCN3C)cc21 (centres unmarked) [TCMDC-141405] | 117.2
O=C(Nc1ccc2c(c1)CCC2)c1ccc(CN2CCCN(Cc3cccc(O)c3)CC2)cc1 [TCMDC-136388] | -14.41

Compound | % Inhibition [%]
CCCc1cc(Cc2cnc(N)nc2N)cc(CC)c1OC [TCMDC-137693] | 21.32
O=S(=O)(NC1CCN(c2ccnc3cc(Cl)ccc23)C1)c1ccc(C(F)(F)F)cc1 (stereo not drawn) [TCMDC-133662] | -7.86
CN1CCC(C(=O)N(Cc2ccc(-c3ccc(CNCCc4ccc(S(C)(=O)=O)cc4)cn3)cc2)C2CCN(Cc3ccccc3)CC2)CC1 [TCMDC-141506] | 104.7
Clc1cc(Br)ccc1-c1ccc(CNCC2CCNCC2)o1 [TCMDC-124617] | 29.69
COc1ccc(-c2nc3cccnc3n2CC(=O)Nc2cc(Cl)c(Cl)cc2Cl)c(OC)c1 [TCMDC-135101] | 5.638
COc1cc2nc(N3CCC(CNC(=O)c4cc(Br)c(Br)s4)CC3)nc(N)c2cc1OC.O=C(O)C(F)(F)F [TCMDC-138213] | -9.659
CC(Nc1cc(-c2ccccn2)nc(-c2ccccn2)n1)c1ccccc1 (centres unmarked) [TCMDC-125420] | 24.2
CCCCCCN1CCC(NCc2ccc(Cl)cc2)CC1 [TCMDC-141666] | 71.31
O=C(/C=C/c1ccc(Cl)c(Cl)c1)NC1CCN(CCCNC(=O)c2cccc(Cl)c2)CC1 [TCMDC-133356] | 10.9
COc1ccc(C(=O)Nc2ccc(-c3nc4ccc(C)cc4[nH]3)cc2)cc1OC [TCMDC-124358] | 77.27
NC(N)=NN=Cc1ccc2c(c1)Cc1ccccc1-2 [TCMDC-137360] | -2.51
O=C(Nc1ccc2nc(-c3ccc4nc(NC(=O)C5CCCCC5)sc4c3)[nH]c2c1)C1CCCCC1 [TCMDC-125768] | -44.12
Cc1ccc(N2CCN(C(=O)c3cccc(-c4cncc5nc(-c6ccco6)n(C)c45)c3)CC2)nc1 [TCMDC-134992] | -10.32
CCC(C)c1cnc2nc(N)nc(N)c2c1C (centres unmarked) [TCMDC-137718] | 7.013
CN(C)Cc1ccc2cc(NC(=O)c3ccc(-c4ccc(Cl)cc4)cc3)ccc2c1 [TCMDC-134694] | 77.36
Cc1cccc2nc(-c3ccc(-c4cccc(CNCc5cccc(N)c5)c4)s3)[nH]c12.O=C(O)C(F)(F)F [TCMDC-132936] | -17.71
COc1ccc2nccc([C@@H](O)CN3CCC(NC(=O)c4ccc(-c5ccccc5)s4)CC3)c2c1 [TCMDC-141106] | 10.46
Cc1ccccc1C1CCN(C2CCC(NC(=O)c3ccc(-c4ccccc4F)o3)CC2)CC1 (centres unmarked) [TCMDC-134110] | 121.1
COc1cc(NCCCNCc2cn(Cc3cc(Br)cc(Br)c3)c3ccccc23)nc2ccccc12 [TCMDC-140677] | 108.1
O=S(=O)(NCCN1CCCC1)c1ccc(-c2ccc(CNC3Cc4ccccc4C3)cc2)s1 [TCMDC-132234] | 69.5
CC(CN1CCN(C)CC1)C(=O)Nc1cccc(-c2cccc(-c3nc4ccccc4[nH]3)c2)c1 (stereo not drawn) [TCMDC-137141] | 72.32
Cc1ccc(-n2c(=O)c3c(n4c(SC(C)C)nnc24)-c2ccccc2CC32CCCCC2)cc1 [TCMDC-125077] | -67.75
c1ccc2c(NCCCCCCCCNc3ccnc4ccccc34)ccnc2c1 [TCMDC-137751] | 124.8
O=S(=O)(NCCN1CCCC1)c1cccc(-c2cccc(CNCc3ccccc3)c2)c1 [TCMDC-132226] | 104
